The text below walks through data of ChEMBL document CHEMBL4513216, “Probing the Open Global Health Chemical Diversity Library for Multistage-Active Starting Points for Next-Generation Antimalarials” (ACS Infect Dis, 2020).

Structures are written as SMILES. Out of some 69,000 compounds screened, about 8,600 (12%) showed an effect of 50% or more. Many of the other results were omitted from the sample, so strong results are more common in it than they were.

The assay concerns Plasmodium berghei. The experiment in a line: Screen against P. berghei liver stage (PbLuc), transformed with Luciferase, at 10uM. The assay is classed as functional, HepG2. As to conditions: tested at 10 uM.
Turning to `CN(C)CC1CN(Cc2ccc(F)cc2)Cc2nccn2C1` (stereo unspecified), the INHIBITION is 24.1%.
With `Cc1cccc(OCCC(=O)N(C)CCC#N)c1C` the figure was -33.2%; with `COc1ccc(-c2noc(CN3CCCC3Cn3cccn3)n2)cc1` (stereo unspecified), 29.7%; with `Cc1ncnc2c1CCN(c1ccccn1)CC2`, -15.6%.
With `COc1ccc(CCn2cnc(C#N)n2)cc1` the figure was -7.46%; with `Cc1cc(C)n(C2CCCN(C(=O)c3cc(C4CC4)on3)C2)n1` (stereo unspecified), 14.4%; with `Cc1cc(COC(=O)[C@@H]2Cc3ccccc3CN2S(C)(=O)=O)no1`, 5.91%.
To `CC[C@H](C)[C@H](NC(=O)Cn1ccc2ccc(F)cc21)C(=O)OC` belongs -24.6%; to `CCCS(=O)(=O)N1CCn2cc(CNc3ccccn3)nc2C1`, 23.3%.
In the case of `COC(=O)C1CCCN1C(=O)c1ccc(-n2nc(C)cc2C)cc1` (stereo unspecified), the INHIBITION was -16.8%.
With `CCCn1cc(-c2cc(-c3ccoc3)c(C#N)c(N)n2)c(C)n1`, the INHIBITION is listed as -24%.
To `N#Cc1ccc(NCC(=O)Nc2ncn(Cc3cccnc3)n2)cc1` belongs 72.3%; to `CN1CC(=O)N(c2cccnc2)CC12CCN(C(=O)C1CCCCC1)C2` (stereo unspecified), 31.2%.
To `COCCC(=O)NCc1ccc(-c2ccccc2C(=O)O)cn1` belongs 5.23%.
With `CN1CCCC2(CCN(Cc3cncn3C3CCCCC3)C2)C1=O` (stereo unspecified) the figure was 62.1%; with `CN(Cc1ccco1)C(=O)CN1CCCC1Cn1cncn1` (stereo unspecified), -4.16%; with `Cc1nc(C(=O)N(C)CC(=O)N(C)C)nn1-c1ccccc1C(C)C`, -15.5%.
Consider `CCn1ccnc1CN1CCN(c2ncnc3ccsc23)CC1`, for which the INHIBITION was found to be -50.7%.
To `CCCc1ccc(CN2CCC3(CCC(=O)N(C(C)C(=O)O)C3)CC2)o1` (stereo unspecified) belongs 1.74%; to `Cc1cscc1C(=O)N1CCCC1CC(=O)c1cnn(C)c1` (stereo unspecified), 12.7%.
With `C[C@@H]1CN(Cc2nc(C(N)=O)no2)CC[C@@]1(O)C1CC1` the figure was 6.26%; with `COc1cccc(N2CCN(Cc3ccc(NC(C)=O)cc3)CC2=O)c1`, 38.5%; with `Cc1ccc(OCc2occc2C(=O)O)cc1`, 64.1%.
`CNC(=O)CN1CCCC12CCN(C(=O)c1ccoc1)CC2`: the INHIBITION is recorded as 56.8%.
To `COc1ccc(CN(C)C(=O)CCC(=O)c2cccs2)c(OC)c1OC` belongs 50.1%; to `CS(=O)(=O)N1CCC2(CCN(C(=O)c3cccs3)CC2)CC1`, 32.1%; to `CCOCCC(=O)N1CCCC(c2cc(C(F)(F)F)[nH]n2)C1` (stereo unspecified), 7.97%.
With `COC1CCN(C(=O)CC2CCCC2)CC(=O)N(C)c2ccccc21` (stereo unspecified) the figure was 3.31%; with `CN(C)C(=O)N1CCc2c(COCC3CC3)cncc2C1`, 59%.
With `CCn1ncc(CN2CCC(O)(Cn3ccc4ncccc43)CC2)c1C` the figure was 19.6%.
Take `Cc1cccc(S(=O)(=O)NCC(C)(C)CC(C)O)c1C#N` (stereo unspecified): the INHIBITION was 18.8%.
